These results are taken from PubChem BioAssay (NCATS).

SMILES strings stand for the structures. Inconclusive results are not listed. Calls of active or inactive are those of the source. Unless noted, calls come from the whole dose curve; as a rule, active = well fitted curve in the direction sought with a large enough effect; inconclusive = small, poorly fitted or top-dose-only effect, or another doubt; inactive = no such curve, though single readings can be large; an effect the other way counts as inactive or inconclusive.

The target of assay [1] is Lysosomal acid glucosylceramidase (Homo sapiens) (UniProt P04062). Put plainly: Glucocerebrosidase-p2 (AID 348; in the data active = potency below about 10 µM; note: potency is the fitted concentration of half-maximal effect). Particulars: purified GBA, blue fluorogenic substrate, 40 min. A digest of the protocol:
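Normal human glucocerebrosidase (0.2 nM) with blue fluorogenic substrate (80 uM final) in citrate/phosphate pH 5.9 with 10mM sodium taurocholate, 0.01% tween-20; 40 min RT, NaOH/glycine stop; fluorescence Ex 365/Em 440; AC50 from a titration from 0.6 nM upwards.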

The nature of assay [2]: AP1 Signaling Pathway (AID 357; active = well fitted curve in either direction with a large enough effect, not every such curve was filed as active;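 note: ME-180 reporter cells stimulated with EGF at its EC50 level; % is set by controls: 0 for no effect and ±100 for the full control effect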). Particulars: ME-180 AP-1-bla reporter, EGF-induced, beta-lactamase ratio, 5 h; at 7.69 µM (top of the series) unless noted. A digest of the protocol:
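Titration-series screen for positive or negative modulators of EC50 EGF-induced signaling in ME-180 cells carrying an AP-1-driven beta-lactamase reporter. After 5 hours at 37 degrees Celsius, CCF4 460nm/530nm emission ratio gave %Activity; AC50 values derived.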

Assay [3] concerns the target Cytochrome P450 1A2 (Homo sapiens) (UniProt P05177). Put plainly: p450-cyp1a2 (AID 410; calls by dose curve; note: potency is the fitted concentration of half-maximal effect). A digest of the protocol:
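Read-out is luminescence from luciferin produced by CYP1A2 demethylation of Luciferin-ME (100uM, at Km). Detection reagent stopped the 60 min NADPH-dependent reaction; signals were normalized to 57 uM furafylline.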

The nature of assay [4]: NFAT Signaling Pathway (AID 444; active = well fitted curve in either direction with a large enough effect, not every such curve was filed as active;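 note: carbachol stimulus at about its EC50 of 1 µM final; % is set by controls: 0 for no effect and ±100 for the full control effect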). The note with it: Jurkat NFAT-bla M1, carbachol, beta-lactamase ratio, 5 h; at 7.69 µM (top of the series) unless noted. In a few lines:
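Jurkat cells with NFAT-driven β-lactamase reporter and co-expressed M1 receptor, stimulated with carbachol (final 1 uM, ~EC50), compound titration, 5 h at 37 °C. CCF4 loaded 1 h at RT; 460/530 nm ratio gave %activity and AC50.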

A short description of assay [5]: Stat Signaling Pathway (AID 446; active = well fitted curve in either direction with a large enough effect, not every such curve was filed as active;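 note: ME-180 cervical cancer cells given 40 pM IL-6 alongside compound; SIE-controlled beta-lactamase reporter measured as 460/530 nm FRET emission ratio; % is set by controls: 0 for no effect and ±100 for the full control effect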). The note with it: ME-180 (cervical carcinoma) SIE beta-lactamase reporter, IL-6 stimulated, 5 h; at 7.69 µM (top of the series) unless noted. In a few lines:
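Compound effects on IL-6-induced STAT reporter activity were measured in ME-180 cells. After overnight culture, cells were co-treated with 40 pM IL-6 for 5 hrs before beta-lactamase substrate loading at room temperature.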

The target in assay [6] is Glucocorticoid receptor (Homo sapiens) (UniProt P04150). Put plainly: GR-GFP Redistribution (AID 450;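 active = compounds whose dose series gives a full or clear partial fitted curve of increased nuclear translocation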; note: potency is the fitted concentration of half-maximal effect). Particulars: U2OS GR-GFP nuclear translocation, laser cytometry, 2 h.
Sequence of Glucocorticoid receptor (Homo sapiens) (P04150 whole entry, looked up, the tested form may be a part): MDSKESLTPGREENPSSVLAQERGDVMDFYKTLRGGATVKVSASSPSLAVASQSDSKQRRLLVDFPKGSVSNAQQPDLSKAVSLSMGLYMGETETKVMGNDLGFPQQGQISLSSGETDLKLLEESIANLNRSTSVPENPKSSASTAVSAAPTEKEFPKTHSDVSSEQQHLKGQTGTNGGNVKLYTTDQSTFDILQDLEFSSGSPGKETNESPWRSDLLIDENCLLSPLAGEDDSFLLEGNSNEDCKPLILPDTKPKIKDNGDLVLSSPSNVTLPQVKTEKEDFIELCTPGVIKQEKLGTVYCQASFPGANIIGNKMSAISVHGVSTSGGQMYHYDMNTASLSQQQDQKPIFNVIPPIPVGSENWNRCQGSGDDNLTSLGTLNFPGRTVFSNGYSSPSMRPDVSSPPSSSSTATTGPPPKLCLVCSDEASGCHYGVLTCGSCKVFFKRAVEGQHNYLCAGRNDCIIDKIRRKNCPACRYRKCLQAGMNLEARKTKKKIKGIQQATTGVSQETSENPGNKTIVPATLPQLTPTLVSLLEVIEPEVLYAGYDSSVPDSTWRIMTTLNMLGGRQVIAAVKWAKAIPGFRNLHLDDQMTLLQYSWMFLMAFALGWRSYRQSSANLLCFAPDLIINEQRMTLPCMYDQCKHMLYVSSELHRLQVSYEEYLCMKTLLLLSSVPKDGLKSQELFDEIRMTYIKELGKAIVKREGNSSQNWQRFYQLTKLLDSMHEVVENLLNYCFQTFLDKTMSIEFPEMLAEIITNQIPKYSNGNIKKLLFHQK
The target is the same in assay [7]. Put plainly: GR-EFC Redistribution (AID 451; calls by dose curve; note: potency is the fitted concentration of half-maximal effect). Particulars: CHO-K1 GR-EFC translocation, beta-gal luminescence, 2 h. In a few lines: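 CHO-K1 cells expressing nuclear EA and GR-ED fragments of b-gal; compounds titrated up to 46 uM final, 2 h at 37 C. GR nuclear translocation read as complemented b-gal luminescence after 1 h RT detection.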
In assay [8] the target is Mitogen-activated protein kinase 10 (Mus musculus) (UniProt Q61831). Description: JNK3 AlphaScreen Assay (AID 530; active = well fitted curve in either direction with a large enough effect, not every such curve was filed as active;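 note: kinase came from lysate of stimulated human HepG2 cells; signal reports phosphorylation of biotinylated GST-cJun 1-79 at Ser73 with 10 µM ATP; % is set by controls: 0 for no effect and ±100 for the full control effect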). In a few lines: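 HepG2 lysate (IL-1b/TNFa pre-activated) + biotin-GST-cJun 1-79 + anti-pSer73 cJun; cpd titration, 15 min RT; ATP 10 uM start; Tris pH 7.6, MgCl2, DTT, vanadate; beads in EDTA buffer; AlphaScreen.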
For assay [9], the target named is 3',5'-cyclic-AMP phosphodiesterase 4B (Homo sapiens) (UniProt Q07343). Put plainly: qHTS Assay for Inhibitors of PDE-IV (AID 607; active = well fitted activation curve with a large enough effect in the main read-out, with a control signal flat, not every such curve was filed as active; note: % of control where 0% means no effect). A digest of the protocol: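 ACTOne HEK293 cells carry a modified cAMP-gated CNG channel and express endogenous PDE4; plated 1000 cells/well, compounds up to 22.9 uM final. Membrane-potential dye fluorescence (ex 535/em 590) was read; parental cells received 10 uM forskolin + 100 uM RO 20-1724.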
Sequence of 3',5'-cyclic-AMP phosphodiesterase 4B (Homo sapiens) (Q07343 whole entry, looked up): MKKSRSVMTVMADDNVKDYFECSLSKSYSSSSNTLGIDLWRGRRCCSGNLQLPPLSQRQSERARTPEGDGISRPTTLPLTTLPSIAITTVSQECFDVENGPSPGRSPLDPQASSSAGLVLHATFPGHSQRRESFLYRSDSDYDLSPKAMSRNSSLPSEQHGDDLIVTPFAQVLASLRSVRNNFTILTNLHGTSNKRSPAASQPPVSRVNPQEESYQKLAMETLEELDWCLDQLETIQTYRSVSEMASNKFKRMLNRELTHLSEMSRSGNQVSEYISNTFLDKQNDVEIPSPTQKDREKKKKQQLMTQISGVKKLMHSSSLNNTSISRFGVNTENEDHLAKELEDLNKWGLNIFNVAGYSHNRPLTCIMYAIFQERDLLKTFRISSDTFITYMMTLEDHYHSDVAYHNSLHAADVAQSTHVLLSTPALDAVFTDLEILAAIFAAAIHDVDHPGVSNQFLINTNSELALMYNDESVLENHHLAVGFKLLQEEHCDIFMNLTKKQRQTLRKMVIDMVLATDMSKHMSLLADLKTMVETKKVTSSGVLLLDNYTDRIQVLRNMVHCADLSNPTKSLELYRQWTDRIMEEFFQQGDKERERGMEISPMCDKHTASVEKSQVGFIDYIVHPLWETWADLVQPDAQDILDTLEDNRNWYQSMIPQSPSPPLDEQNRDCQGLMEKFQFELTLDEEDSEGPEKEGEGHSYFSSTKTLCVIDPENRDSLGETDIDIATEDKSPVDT

Assay [10] concerns the target Cytochrome P450 3A4 (Homo sapiens) (UniProt P08684). Description: qHTS Assay for Inhibitors and Substrates of Cytochrome P450 3A4 (AID 884). Note: potency is the fitted concentration of half-maximal effect; nearly all actives have a fitted effect of over 50% in size. A digest of the protocol:
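Luminescent readout of luciferin produced by CYP3A4 (20 nM) dealkylation of Luciferin-PPXE, 25 uM (its KM). NADPH-driven reaction ran 60 min at RT after 10 min compound preincubation; data scaled to 57 uM ketoconazole as 100% inhibition.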

For assay [11] the target is unchanged. Description: qHTS Assay for Activators of Cytochrome P450 3A4 (AID 885). Note: nearly all actives have a fitted effect of over 65% in size. In a few lines:
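CYP3A4 activity: Luciferin-PPXE O-dealkylation, 25uM substrate, 200mM KPO4, RT throughout. Read-out is luciferase luminescence; higher values reflect activation.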

Assay [12] in a line: qHTS Assay for Lipid Storage Modulators (AID 1519; calls by dose curve). The note with it: Drosophila S3 cells, BODIPY lipid droplet/cell ratio, laser cytometry, cells loaded with oleic acid; for activity change, negative = inhibition: at 57.5 µM (top of the series). A digest of the protocol: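 Cells seeded at 5,000 per well were treated with compounds over a concentration series and loaded with oleic acid (400 uM, as added). Lipid droplet fluorescence (488 nm excitation, 500-530 nm channel) was read by laser-scanning cytometry and normalized to 20 uM Triacsin C.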

Assay [13] deals with Dual specificity protein kinase CLK4 (Homo sapiens) (UniProt Q9HAZ1). Description: qHTS Assay for Inhibitors of CDC-like Kinase 4 (Kinase-Glo Assay) (AID 1770). Note: nearly all actives have a fitted effect of over 65% in size. Note: potency is the fitted concentration of half-maximal effect. In a few lines:
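Luminescent ATP-depletion read-out (Kinase-Glo) after 4.5 h room-temperature reaction of Clk4 (25 nM final) with RS peptide (100 uM) and ATP (1 uM), pH 7.5 Tris buffer with MgCl2 and DTT.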

Assay [14] shares this target. Put plainly: qHTS Assay for Inhibitors of CDC-like Kinase 4 (ADP-FP Assay) (AID 1795). Note: nearly all actives have a fitted effect of over 60% in size. Note: potency is the fitted concentration of half-maximal effect. In a few lines:
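Kinase activity was measured as ADP production using Transcreener orange tracer (4 nM) and ADP antibody (1 ug/mL) fluorescence polarization, with ADP calculated from a calibration curve. The 1 h reaction contained 6.25 nM Clk4, 1 uM ATP and 100 uM RS peptide at pH 7.5 with Mg2+.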

In assay [15] the target is Ubiquitin carboxyl-terminal hydrolase 1 (Homo sapiens) (UniProt O94782). Description: Inhibitors of USP1/UAF1: Pilot qHTS (AID 504865).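 Note: rhodamine fluorescence freed from ubiquitin-rhodamine substrate followed over time; top concentration of the series differs between compounds; % is set by controls: 0 for no effect and ±100 for the full control effect; nearly all actives have a fitted effect of over 35% in size.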 In a few lines: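 Deubiquitinase activity followed as kinetic rhodamine fluorescence release from 150 nM Ub-Rho. 1 nM USP1/UAF1 with compound, after 15 min room-temperature preincubation, in HEPES pH 7.8 buffer containing TCEP, EDTA, BSA and Tween-20.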
Sequence of Ubiquitin carboxyl-terminal hydrolase 1 (Homo sapiens) (O94782 whole entry, looked up): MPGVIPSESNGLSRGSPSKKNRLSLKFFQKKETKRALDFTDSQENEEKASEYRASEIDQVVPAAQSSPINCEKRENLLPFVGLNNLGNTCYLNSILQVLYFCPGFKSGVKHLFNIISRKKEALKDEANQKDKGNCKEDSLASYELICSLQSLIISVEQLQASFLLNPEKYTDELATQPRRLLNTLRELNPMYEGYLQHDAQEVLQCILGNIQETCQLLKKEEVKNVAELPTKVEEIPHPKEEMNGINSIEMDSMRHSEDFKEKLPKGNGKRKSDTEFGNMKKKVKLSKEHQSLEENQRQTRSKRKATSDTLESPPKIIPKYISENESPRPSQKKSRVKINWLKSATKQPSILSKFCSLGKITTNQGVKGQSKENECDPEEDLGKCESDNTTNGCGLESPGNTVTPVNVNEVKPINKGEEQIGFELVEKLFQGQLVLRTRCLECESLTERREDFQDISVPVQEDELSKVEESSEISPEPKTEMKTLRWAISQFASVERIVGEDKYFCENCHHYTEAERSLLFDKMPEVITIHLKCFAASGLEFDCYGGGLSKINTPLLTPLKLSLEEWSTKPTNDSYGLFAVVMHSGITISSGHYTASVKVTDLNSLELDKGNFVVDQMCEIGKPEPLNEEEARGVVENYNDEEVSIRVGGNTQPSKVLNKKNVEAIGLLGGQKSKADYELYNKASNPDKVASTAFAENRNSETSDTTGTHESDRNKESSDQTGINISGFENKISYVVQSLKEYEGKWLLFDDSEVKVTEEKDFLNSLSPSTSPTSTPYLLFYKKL

Assay [16] concerns the target Dual specificity protein kinase CLK4 (Homo sapiens) (UniProt Q9HAZ1). Description: qHTS Assay for Inhibitors of CDC-like Kinase 4 (ADP-Glo Assay) (AID 1771). Note: nearly all actives have a fitted effect of over 70% in size. Note: potency is the fitted concentration of half-maximal effect. A digest of the protocol: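 In this ADP-Glo format, 1 uM ATP and 100 uM RS peptide served as substrates for 25 nM Clk4 in Mg2+/EGTA/DTT/Triton buffer; reactions ran 1 hr at room temperature before luminescent ADP quantification.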

The target in assay [17] is Cytochrome P450 2C19 (Homo sapiens) (UniProt P33261). Description: qHTS Assay for Inhibitors and Substrates of Cytochrome P450 2C19 (AID 899). Note: potency is the fitted concentration of half-maximal effect; nearly all actives have a fitted effect of over 60% in size. In a few lines:
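Signal comes from luciferase acting on luciferin released by CYP2C19-mediated hydroxylation of Luciferin-H EGE, 10uM (KM). Assay mix: 5nM enzyme, 50mM KPO4; 60 min at 37C with NADPH regeneration. Data normalized against 57uM ketoconazole.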

[18] abbreviates: measured here: cell count channel max response.
The mark [19] stands for this setting: measured here: lipid channel max response.

Sequence of Cytochrome P450 1A2 (Homo sapiens) (P05177 whole entry, looked up): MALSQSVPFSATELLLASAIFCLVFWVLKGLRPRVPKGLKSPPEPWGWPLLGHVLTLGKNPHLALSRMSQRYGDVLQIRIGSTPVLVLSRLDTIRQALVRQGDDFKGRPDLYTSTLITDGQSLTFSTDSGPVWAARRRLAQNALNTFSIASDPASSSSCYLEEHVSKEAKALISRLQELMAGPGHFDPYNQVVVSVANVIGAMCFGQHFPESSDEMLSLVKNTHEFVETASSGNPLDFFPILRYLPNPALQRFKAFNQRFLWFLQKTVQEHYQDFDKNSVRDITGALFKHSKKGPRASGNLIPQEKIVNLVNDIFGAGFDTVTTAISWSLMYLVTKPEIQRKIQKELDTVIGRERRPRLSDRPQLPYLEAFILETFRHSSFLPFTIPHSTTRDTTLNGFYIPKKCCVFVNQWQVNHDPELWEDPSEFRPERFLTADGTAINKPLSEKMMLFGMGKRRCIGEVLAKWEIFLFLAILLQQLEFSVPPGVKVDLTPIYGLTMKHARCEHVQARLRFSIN
Sequence of Dual specificity protein kinase CLK4 (Homo sapiens) (Q9HAZ1 whole entry, looked up): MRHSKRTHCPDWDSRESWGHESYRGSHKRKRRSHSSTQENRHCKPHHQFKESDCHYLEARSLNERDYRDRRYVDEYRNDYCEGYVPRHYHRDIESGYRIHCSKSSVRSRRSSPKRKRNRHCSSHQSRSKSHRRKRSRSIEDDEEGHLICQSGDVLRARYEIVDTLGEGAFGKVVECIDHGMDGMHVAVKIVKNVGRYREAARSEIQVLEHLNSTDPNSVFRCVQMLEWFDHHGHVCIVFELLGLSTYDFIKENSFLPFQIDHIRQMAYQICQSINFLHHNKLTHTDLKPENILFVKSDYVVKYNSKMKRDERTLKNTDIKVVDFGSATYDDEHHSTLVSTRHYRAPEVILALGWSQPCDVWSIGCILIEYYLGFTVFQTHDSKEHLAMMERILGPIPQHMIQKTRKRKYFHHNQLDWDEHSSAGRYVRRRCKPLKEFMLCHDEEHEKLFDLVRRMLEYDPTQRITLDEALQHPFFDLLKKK
Sequence of Lysosomal acid glucosylceramidase (Homo sapiens) (P04062 whole entry, looked up): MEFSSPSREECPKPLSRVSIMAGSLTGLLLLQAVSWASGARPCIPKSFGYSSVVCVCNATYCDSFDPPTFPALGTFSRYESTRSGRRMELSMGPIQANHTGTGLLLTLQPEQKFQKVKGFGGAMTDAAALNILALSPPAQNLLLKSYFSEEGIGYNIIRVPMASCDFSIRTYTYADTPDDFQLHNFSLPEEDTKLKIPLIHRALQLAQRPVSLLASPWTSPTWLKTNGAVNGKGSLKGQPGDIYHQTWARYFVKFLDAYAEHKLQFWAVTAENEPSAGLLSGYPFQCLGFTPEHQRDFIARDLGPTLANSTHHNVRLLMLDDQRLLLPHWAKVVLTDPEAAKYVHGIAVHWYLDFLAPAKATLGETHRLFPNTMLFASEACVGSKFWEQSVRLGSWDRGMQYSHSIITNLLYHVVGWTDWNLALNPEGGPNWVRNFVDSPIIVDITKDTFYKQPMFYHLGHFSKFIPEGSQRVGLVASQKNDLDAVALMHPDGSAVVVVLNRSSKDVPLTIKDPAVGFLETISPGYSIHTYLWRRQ
Sequence of Cytochrome P450 3A4 (Homo sapiens) (P08684 whole entry, looked up): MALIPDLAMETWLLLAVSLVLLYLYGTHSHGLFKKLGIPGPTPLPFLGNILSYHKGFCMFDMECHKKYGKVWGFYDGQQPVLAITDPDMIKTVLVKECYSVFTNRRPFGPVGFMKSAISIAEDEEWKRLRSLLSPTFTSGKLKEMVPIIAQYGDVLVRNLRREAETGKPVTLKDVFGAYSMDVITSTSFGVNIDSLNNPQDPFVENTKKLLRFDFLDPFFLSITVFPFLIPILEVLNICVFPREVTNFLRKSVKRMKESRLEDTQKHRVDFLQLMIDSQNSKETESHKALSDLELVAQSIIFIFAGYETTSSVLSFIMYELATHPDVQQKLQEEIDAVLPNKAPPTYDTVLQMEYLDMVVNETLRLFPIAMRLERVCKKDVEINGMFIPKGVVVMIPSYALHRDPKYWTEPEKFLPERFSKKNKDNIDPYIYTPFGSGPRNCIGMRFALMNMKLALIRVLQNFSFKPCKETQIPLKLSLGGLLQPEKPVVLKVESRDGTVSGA
Sequence of Cytochrome P450 2C19 (Homo sapiens) (P33261 whole entry, looked up): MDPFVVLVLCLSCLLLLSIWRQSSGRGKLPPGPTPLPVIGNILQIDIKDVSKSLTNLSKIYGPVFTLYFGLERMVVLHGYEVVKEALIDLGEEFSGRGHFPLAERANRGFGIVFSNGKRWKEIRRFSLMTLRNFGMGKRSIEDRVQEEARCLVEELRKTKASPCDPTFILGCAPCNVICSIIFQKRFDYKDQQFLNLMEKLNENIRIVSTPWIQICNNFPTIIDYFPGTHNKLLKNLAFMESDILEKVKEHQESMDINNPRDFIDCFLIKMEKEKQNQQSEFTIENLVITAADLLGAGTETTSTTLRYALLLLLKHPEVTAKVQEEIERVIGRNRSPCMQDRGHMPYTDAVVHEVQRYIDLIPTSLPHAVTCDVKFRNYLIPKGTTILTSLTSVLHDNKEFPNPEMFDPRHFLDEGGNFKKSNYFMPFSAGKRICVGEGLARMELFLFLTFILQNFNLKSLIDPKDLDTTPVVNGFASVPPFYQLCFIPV

Take `O=c1c(-c2cccs2)nc2cnc(N3CCNCC3)nc2n1C1CC1`: the Potency in assay [1] is > 11.4 µM (inactive); in [3], 2 µM (active); in assay [6], > 9.22 µM (inactive); in assay [7] it was > 46 µM (inactive); in assay [10] it was 6.31 µM (active). For the same compound, the results for the activity change, negative = inhibition in assay [2], in [4] and in [12] were 5.15% (inactive), 0.706% (inactive) and 1.95% (inactive), respectively. In [5], the activity, negative = inhibition is 14.5% (inactive). The Potency entry in assay [8], in [9], in assay [11], in assay [13], in [14] and in [15] was “inactive” throughout. The max response is 1.24% in assay [12] (setting [18]) and -0.825% in assay [12] (setting [19]).
Turning to `COc1ccccc1-c1ccc2ncnc(NCCNC(C)=O)c2c1`, the Potency in [1] was > 11.4 µM (inactive); in assay [3] it was 5.01 µM (active); in assay [6], > 46 µM (inactive); in assay [7], > 46 µM (inactive); in [13], 11.2 µM (active); in [16], 15.8 µM (active). Further, the activity change, negative = inhibition in [2] is 11.9% (inactive); in [4] it was 3.1% (inactive); in assay [12], 1.76% (inactive). The activity, negative = inhibition in assay [5] is -8.48% (inactive). Besides, the Potency result in [8], in assay [9], in [11] and in assay [15] was “inactive” in each case. The max response in [12] (setting [18]) was -6.93%; in [12] (setting [19]) it was -7.23%.
Consider `COCCNc1ncnc2ccc(-c3ccccc3C(F)(F)F)cc12`, for which the activity change, negative = inhibition is 15.6% (inactive) in assay [2], 18.9% (inactive) in [4] and -1.49% (inactive) in assay [12]. The Potency in assay [3] was 1.58 µM (active); in assay [7], > 46 µM (inactive); in assay [17], 6.31 µM (active); in [13], 25.1 µM (active); in [16] it was 31.6 µM (active). The activity, negative = inhibition in assay [5] was -11.6% (inactive). Besides, the Potency entry in [8], in assay [11] and in assay [15] was “inactive” each time. The max response in [12] (setting [18]) was -4.06%; in assay [12] (setting [19]), -5.73%.
Take `COCCn1c(=O)c(C)nc2cnc(Nc3cccc(OC)c3)nc21`: the Potency is > 11.4 µM (inactive) in assay [1]; 1 µM (active) in assay [3]; > 9.22 µM (inactive) in assay [6]; > 46 µM (inactive) in assay [7]; 15.8 µM (active) in assay [13]; 25.1 µM (active) in assay [16]. The figures for the activity change, negative = inhibition in [2], in assay [4] and in assay [12] were 7.44% (inactive), 5.07% (inactive) and -6.39% (inactive), respectively. Further, in [5], the activity, negative = inhibition is -7.83% (inactive). Besides, the Potency entry in [8], in assay [9], in [11] and in assay [15] was “inactive” throughout. For the same compound, the max response in assay [12] (setting [18]) was -14.8%; in assay [12] (setting [19]), -22.1%.
Take `COc1ccc(CNc2ncnc3ccc(-c4ccoc4)cc23)c(OC)c1`: the Potency was 1.58 µM (active) in assay [3]; > 46 µM (inactive) in assay [7]; 3.16 µM (active) in assay [10]; 7.94 µM (active) in assay [17]; 0.708 µM (active) in assay [13]; 1 µM (active) in [16]. In addition, in assay [14], the Potency was 0.282 µM (active). The activity change, negative = inhibition in assay [4] was 4.83% (inactive); in assay [12], -9.76% (inactive). In [5], the activity, negative = inhibition was -19.6% (inactive). The Potency result in assay [8], in assay [11] and in assay [15] was “inactive” in each case. Also, the results for the max response in [12] (setting [18]) and in [12] (setting [19]) were 19.6% and 6.18%, respectively.
Consider `CN1CCN(c2ncc3nc(-c4cccs4)c(=O)n(Cc4cccs4)c3n2)CC1`, for which the Potency in [1] was > 11.4 µM (inactive); in [3], 15.8 µM (active); in assay [6] it was > 9.22 µM (inactive); in [7], > 46 µM (inactive). Besides, the Potency entry in assay [9], in assay [11], in assay [13], in assay [16], in assay [14] and in assay [15] was “inactive” throughout. The activity change, negative = inhibition in assay [12] was -5.19% (inactive). For the same compound, the values for the max response in assay [12] (setting [18]) and in assay [12] (setting [19]) were 2.92% and -4.19%, respectively.
